# Source: PubChem
# Hits are enriched below; roughly 0.9% of the tested compounds scored in any of these assays.
# CDC25B CDK2 inh – human CDC25B-CDK2/CyclinA binding inhibition; HTRF CDC25B-CDK2/CyclinA binding, anti-His/anti-Flag; stronger effect = higher value; P30305+P24941; 94,000 compounds, 0.72% hits; AID 1259370; z-score (no concentration beside the values); in the data active = z-score above about 3.2
# TAR Tat displ – HIV-1 TAR-Tat binding disruption; HIV-1 TAR RNA, Tat peptide displacement FRET; stronger effect = higher value; z-score (no concentration beside the values); 100,000 compounds, 0.6% hits; AID 1259389; active = z-score of 3 or more in at least 2 runs
# * hit, by the source's call; . = not tested or not shown.
SMILES,CDC25B CDK2 inh,TAR Tat displ
Cc1c(C(=O)NCCCN2CCOCC2)sc2nc3n(c(=O)c12)CCCCC3,.,1.5
CCOC(=O)c1[nH]c2sc(C)c(C)c2c1N,3,-2.7
Cn1cc(CCC(=O)NCCCN2CCOCC2)c2ccccc21,.,1.5
COc1cccc(-c2nc(C(N)=O)c3[nH]c(=O)n(C4CCCCC4)c3n2)c1O,0.02,-0.2
COc1cc(CNC(=O)c2sc3nc(-c4ccncc4)ccc3c2N)cc(OC)c1,-1.5,1.2
CC1=C(C(=O)N2CCCCC2)C(c2ccc(Br)cc2)C2=C(CCCC2=O)N1 (stereo not given),.,2.4
CC1CCN(c2nn3c(N)c(-c4ccccc4)nc3s2)CC1,.,0.11
CC(=O)Nc1ncc2c(n1)CC(c1ccco1)CC2=O (stereo not given),3,-0.17
Cn1c(=O)c2c(c3ccccc31)OC(=O)CC2c1ccco1 (stereo not given),-0.48,14*
Clc1ccc(Cc2nnc3sc(/C=C/c4cccs4)nn23)cc1,-1.5,1.1
COc1cccc([C@@H]2Nc3ccc(C(=O)O)cc3[C@@H]3C=CC[C@@H]32)c1OC,0.41,-0.49
CCOC(=O)CSc1nnc(NCC(=O)OC)c(=O)[nH]1,4.2*,.
O=c1c(O)c(-c2cc(O)c(O)c(O)c2)oc2cc(O)cc(O)c12,-0.86,38*
COc1cc(C2CC(=O)N3CN(c4ccc(C)cc4)CSC3=C2C#N)cc(Br)c1O (stereo not given),1.7,-0.6
CC1=C(C(=O)OCc2ccccc2)C(c2ccsc2)C2=C(CC(C)(C)CC2=O)N1 (stereo not given),.,0.78
COc1cc(C2CC(=O)N3CN(c4ccc(C)c(C)c4)CSC3=C2C#N)ccc1O (stereo not given),0.52,1.6
CC1CCC(NC(=O)C2(C)Cn3c(cc4occc43)C(=O)N2CCN2CCOCC2)CC1 (stereo not given),.,2.2
COc1cccc2c1NC(C(=O)O)C1CC=CC21 (stereo not given),0.71,42*
CCC(=O)N1CCc2cc(Br)cc(S(=O)(=O)NCCN3CCCCC3C)c21 (stereo not given),3.4,.
COCCN1CCn2c(nc3cc(NC(=O)NC4CCCCC4)ccc32)C1,7*,-0.33
CCCCN1C(=O)C2(SC(NC(C)=O)=NN2C(C)=O)c2cc(C)ccc21 (stereo not given),-1.4,.
COc1ccc(S(=O)(=O)Oc2ccc(C)cc2[N+](=O)[O-])cc1OC,-0.99,.
CCN1CCCC1CNC(=O)Cn1ncn2nc(-c3cccs3)cc2c1=O (stereo not given),-2,0.5
CCSc1ncc2c(=O)n(CC(=O)NCc3ccc4c(c3)OCO4)cnc2n1,.,13*
COc1ccc2c(c1)[C@@H]1C=CC[C@@H]1[C@H](c1ccc(C(=O)O)cc1)N2,4.2,14*
SMILES,CDC25B CDK2 inh,TAR Tat displ
Cn1c(=O)c2c(-c3ccccc3Br)n(-c3cccc4cccnc34)cc2n(C)c1=O,16*,-2.6
Cc1ccccc1N1CSC2=C(C#N)C(c3cccc(F)c3)CC(=O)N2C1 (stereo not given),8*,-1.5
Cc1csc(NC(=O)CSc2ccc3nnc(-c4ccc(F)cc4)n3n2)n1,-0.27,.
CCOCCCN(Cc1ccco1)C(=O)Cn1ncc2c(=O)oc3ccc(C)cc3c21,-0.41,0.69
CCOc1ccc(N2CSC3=C(C#N)C(c4ccco4)CC(=O)N3C2)cc1 (stereo not given),5.1*,-1.8
O=C(c1ccncc1)N1CCN(c2nc(-c3ccc(Cl)cc3)no2)CC1,.,0.1
Nc1ccc2nc(-c3ccc(Cl)cc3)[nH]c2c1,-2,5.1*
N#Cc1ccccc1NCn1cncn1,-1,.
O=C(O[C@@H]1Cc2c(O)cc(O)cc2O[C@@H]1c1cc(O)c(O)c(O)c1-c1c([C@H]2Oc3cc(O)cc(O)c3C[C@H]2OC(=O)c2cc(O)c(O)c(O)c2)cc(O)c(O)c1O)c1cc(O)c(O)c(O)c1,.,29*
CC(C)(C)N[C@H]1CS(=O)(=O)C[C@@H]1S(=O)(=O)c1ccccc1,-0.12,19*
CN(CC(=O)NC(C)(C)C)S(=O)(=O)c1ccc2[nH]c(=O)ccc2c1,.,1.5
COc1ccc2c(c1)c(=O)oc1cc(OCc3ccc(C(=O)O)o3)ccc12,1.6,.
COC(=O)c1c(NC(=O)c2ccccc2C(=O)O)sc2c1CCC2,0.85,1.8
CCOC(=O)c1cc(C(=O)OC)c(C)nc1N1CCC(NC2CCCCC2O)CC1 (stereo not given),-2.3,.
Cc1oc(C(C)(C)C)cc1C(=O)/C(C#N)=C/Nc1ccccc1,0.26,.
COc1ccc(N2CSC3=C(C#N)C(c4ccc(Cl)cc4)CC(=O)N3C2)cc1OC (stereo not given),1.5,2.4
CCOC(=O)c1c(C)oc2c1c(C(c1ccncc1)N1CCCCC1)c(O)c1ccccc12 (stereo not given),-3.8,.
CC1CCCCC1NC(=O)C1(C)Cn2c(cc3occc32)C(=O)N1c1ccc(Cl)cc1 (stereo not given),.,7.6*
